Screening results as filed in PubChem.
CYP2C19 activ – human CYP2C19 activators, primary screen, biochemical, luminescence | recombinant CYP2C19, luciferin-H EGE luminescence; hits give high values; 0 = fully inhibited enzyme, 1 = untreated enzyme | AID 1025, 2008 | activation factor at 5 µM | 96,000 tested, under 10 active;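 active = activation factor of at least 2 at 5 µM in the primary screen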;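 also: 0 = wells with 2.5 mM tranylcypromine and 1 = vehicle-only wells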
CYP2C9 act – human CYP2C9 activators, primary screen, biochemical, luminescence; Cytochrome P450 2C9 (Homo sapiens), P11712; recombinant CYP2C9, luciferin-H conversion; hits give high values; factor 1 = untreated enzyme, 0 = blocked; activation factor at 5 µM; actives 1.4% (n = 96,000);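 active = activation factor of 2 or more for CYP2C9 at a 5 µM dose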;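 also: 0 = sulfaphenazole-blocked wells and 1 = vehicle-only wells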
Target sequence (P11712 whole entry, looked up): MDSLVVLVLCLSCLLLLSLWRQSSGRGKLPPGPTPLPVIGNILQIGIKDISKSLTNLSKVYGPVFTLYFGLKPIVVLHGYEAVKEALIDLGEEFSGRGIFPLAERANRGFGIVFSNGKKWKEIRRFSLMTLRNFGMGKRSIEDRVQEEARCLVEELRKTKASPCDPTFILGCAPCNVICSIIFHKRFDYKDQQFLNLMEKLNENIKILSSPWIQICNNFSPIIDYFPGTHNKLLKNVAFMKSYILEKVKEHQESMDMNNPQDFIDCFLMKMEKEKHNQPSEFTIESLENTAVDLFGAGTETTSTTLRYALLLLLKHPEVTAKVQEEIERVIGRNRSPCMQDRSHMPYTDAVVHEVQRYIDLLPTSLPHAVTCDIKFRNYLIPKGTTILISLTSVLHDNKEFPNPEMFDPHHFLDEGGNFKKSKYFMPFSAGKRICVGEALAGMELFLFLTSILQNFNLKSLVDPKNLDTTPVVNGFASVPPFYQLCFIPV
EphB4 antag – EphB4-ephrin-B2 interaction antagonists, primary screen, biochemical, TNYL-RAW peptide probe, fluorescence polarization. Ephrin type-B receptor 4 (Homo sapiens), P54760. EphB4 LBD / TNYL-RAW-Alexa532 peptide. inhibition, % at 7 µM. actives 0.15% (n = 97,000);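 active = inhibition above the screen-wide mean inhibition plus 3 SD, cut at about 15% in these data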;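 also: 0% = DMSO wells and 100% = excess unlabeled TNYL-RAW peptide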
CYP2C9 inh – blockers of cytochrome P450 2C9 activity – biochemical, luminescence, ADME assay, primary screen | actives 20% (n = 96,000) | inhibition, % at 5 µM | CYP2C9 Supersomes, luciferin-H conversion | AID 777, 2007 | P11712;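 active = blocking of liver enzyme CYP2C9 beyond about 50% at 5 µM, limit read from the data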
CYP2C19 inh – blockers of cytochrome P450 2C19 activity – biochemical, luminescence, ADME assay, primary screen | P33261 | CYP2C19 Supersomes, luciferin-H EGE luminescence, 30 min | inhibition, % at 5 µM | actives 21% (n = 96,000) | AID 778, 2007;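 active = CYP2C19 inhibition above a set limit at 5 µM in the primary screen, cut at about 50% in these data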;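 also: plate controls were negative control wells for no effect and 2.5 mM tranylcypromine positive control for full effect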
Active calls of the source: *; [ ] = dose if it differs, or a comment. An excerpt weighted towards active compounds, which were near 27% of everything screened.

What do the screens show for `COc1ccc(O)c(-c2cn[nH]c2-c2cccs2)c1`?
CYP2C19 activ: 0; CYP2C9 act: 0.1; EphB4 antag: 9; CYP2C9 inh: 88*; CYP2C19 inh: 99*

How did COCCNC(=O)CN1C(=O)CC(C)(C)S(=O)(=O)c2ccccc21 do in these assays?
CYP2C19 activ: 1.1; CYP2C9 act: 1; EphB4 antag: 5; CYP2C9 inh: 0; CYP2C19 inh: -12

Results for CCOC(=O)c1c(NC(=O)CCN2C(=O)c3ccccc3C2=O)sc(C(=O)OC(C)C)c1C ?
CYP2C19 activ: 0.8; CYP2C9 act: 0.4; EphB4 antag: 5; CYP2C9 inh: 60*; CYP2C19 inh: 23

Results for CC(NC(=O)Nc1ccccc1O)(C(F)(F)F)C(F)(F)F ?
CYP2C19 activ: 0.7; CYP2C9 act: 1; EphB4 antag: 8; CYP2C9 inh: -4; CYP2C19 inh: 27

Results for CCc1ccc(C(=O)CSc2n[nH]c(C)n2)cc1 ?
CYP2C19 activ: 0.1; CYP2C9 act: 0.6; CYP2C9 inh: 35; CYP2C19 inh: 89*

Results for CC1(C)CC(=O)N(CC(=O)NCc2ccc(F)cc2)c2ccccc2S1(=O)=O ?
CYP2C19 activ: 0.4; CYP2C9 act: 0.9; EphB4 antag: 0; CYP2C9 inh: 8; CYP2C19 inh: 62*

How did Cc1ccc(C(=O)CC2(O)C(=O)N(Cc3ccc4c(c3)OCO4)c3ccccc32)cc1 (stereo not given) do in these assays?
CYP2C19 activ: 0.5; CYP2C9 act: 1.1; EphB4 antag: 2; CYP2C9 inh: -11; CYP2C19 inh: 54*

How did Oc1[nH]c2ccccc2c1N=Nc1nc2ccccc2s1 do in these assays?
CYP2C19 activ: 0.9; CYP2C9 act: 1; EphB4 antag: 15*; CYP2C9 inh: 4; CYP2C19 inh: 7

Results for Cc1ccccc1NC(=O)CSc1nc2cc3c(cc2cc1C)CCC3 ?
CYP2C19 activ: 0.9; CYP2C9 act: 0.5; EphB4 antag: -5; CYP2C9 inh: 52*; CYP2C19 inh: 8

How did COC(=O)c1ccc(N/C=C/C(=O)c2ccc(OC)c(OC)c2)cc1 do in these assays?
CYP2C19 activ: 0.9; CYP2C9 act: 1.8; EphB4 antag: 2; CYP2C9 inh: -84; CYP2C19 inh: 6

What do the screens show for `O=c1oc2ccccc2cc1-c1nc(-c2cccs2)cs1`?
CYP2C19 activ: 1.1; CYP2C9 act: 0.7; EphB4 antag: -4; CYP2C9 inh: 30; CYP2C19 inh: -5

What do the screens show for `CCCn1c2c(c(O)c(C(=O)Nc3ccc(OCC)cc3)c1=O)CCCC2`?
CYP2C19 activ: 1; CYP2C9 act: 0.5; EphB4 antag: 0; CYP2C9 inh: 52*; CYP2C19 inh: -2

What do the screens show for `CN1CCn2c1nc(N1CCCCC1)nc2=O`?
CYP2C19 activ: 1.1; CYP2C9 act: 0.9; EphB4 antag: 8; CYP2C9 inh: 9; CYP2C19 inh: -15

Results for O=C1c2ccccc2-c2onc3ccc(NCCCn4ccnc4)c1c23 ?
CYP2C19 activ: 0.1; CYP2C9 act: 0; EphB4 antag: 107*[fluorescence artefact?]; CYP2C9 inh: 97*; CYP2C19 inh: 92*

How did O=C(NCc1ccccc1Cl)C1CCN(S(=O)(=O)N2CCCCC2)CC1 do in these assays?
CYP2C19 activ: 0.9; CYP2C9 act: 1.1; EphB4 antag: 6; CYP2C9 inh: -14; CYP2C19 inh: 14

Results for COc1ccc(C(=O)Nc2ccc(N3CCOCC3)cc2)cc1OC ?
CYP2C19 activ: 0.4; CYP2C9 act: 0.8; EphB4 antag: -12; CYP2C9 inh: 19; CYP2C19 inh: 58*

How did COc1ccc(-c2cn[nH]c2N)c(OC)c1 do in these assays?
CYP2C19 activ: 1.1; CYP2C9 act: 1.2; EphB4 antag: 4; CYP2C9 inh: -21; CYP2C19 inh: -14

How did Cc1nc2ccc3nc(NC(=O)c4ccc(S(=O)(=O)N5CCOCC5)cc4)sc3c2s1 do in these assays?
CYP2C19 activ: 0.9; CYP2C9 act: 0.8; EphB4 antag: -3; CYP2C9 inh: 17; CYP2C19 inh: 9

Results for O=C(NC1CCCCC1)N1CCN(c2ccccc2)CC1 ?
EphB4 antag: 11

What do the screens show for `N#CC1=C(N)N(c2ccccc2)C2=C(C(=O)CCC2)C1c1ccsc1` (stereo not given)?
CYP2C19 activ: 0.8; CYP2C9 act: 0.7; CYP2C9 inh: 30; CYP2C19 inh: 16

Results for CCOC(=O)c1sc(C)c2c1NC(c1ccc(N(C)C)cc1)NC2=O (stereo not given) ?
CYP2C19 activ: 1.1; CYP2C9 act: 0.8; EphB4 antag: -2; CYP2C9 inh: 21; CYP2C19 inh: -15

What do the screens show for `C1=C(CCNc2ncnc3nc[nH]c23)CCCC1`?
CYP2C19 activ: 1; CYP2C9 act: 1.1; CYP2C9 inh: -7; CYP2C19 inh: 4

What do the screens show for `CN=C1c2cc3cc(OC)ccc3n2CCN1Cc1ccccc1`?
CYP2C19 activ: 0.9; CYP2C9 act: 1; EphB4 antag: -4; CYP2C9 inh: -3; CYP2C19 inh: 10

Results for COc1ccc(OC)c(-n2c(-c3ccc(S(C)(=O)=O)cc3)cc(C=O)c2C)c1 ?
CYP2C19 activ: 0.4; CYP2C9 act: 0.3; EphB4 antag: 3; CYP2C9 inh: 66*; CYP2C19 inh: 60*

Results for COC(=O)c1ccccc1NC(=O)C1CC(=O)N(c2ccc(C)c(C)c2)C1 (stereo not given) ?
CYP2C19 activ: 0.6; CYP2C9 act: 1.5; EphB4 antag: 3; CYP2C9 inh: -54; CYP2C19 inh: 37

How did O=c1cc(N2CCOCC2)[nH]c(=O)n1-c1ccc(Br)cc1 do in these assays?
CYP2C19 activ: 1; CYP2C9 act: 1; EphB4 antag: -1; CYP2C9 inh: -3; CYP2C19 inh: -3

What do the screens show for `CCOC(=O)c1[nH]c2ccc(OC)cc2c1NS(=O)(=O)c1ccc(OC)cc1OC`?
CYP2C19 activ: 0.4; CYP2C9 act: 0.3; EphB4 antag: 6; CYP2C9 inh: 67*; CYP2C19 inh: 57*

How did CCCn1c(SCC(=O)NCC2CCCO2)nc2c1c(=O)n(C)c(=O)n2C (stereo not given) do in these assays?
CYP2C19 activ: 1.1; CYP2C9 act: 1; EphB4 antag: -6; CYP2C9 inh: -4; CYP2C19 inh: -12

What do the screens show for `CC1Cc2ccccc2N1CC(=O)NC(=O)NCc1ccco1` (stereo not given)?
CYP2C19 activ: 0.2; CYP2C9 act: 0.4; EphB4 antag: -8; CYP2C9 inh: 55*; CYP2C19 inh: 83*

How did CCN(CC)C(=O)N1CCN(S(=O)(=O)c2ccc(C)c(C)c2)CC1 do in these assays?
CYP2C19 activ: 0; CYP2C9 act: 2.2*; EphB4 antag: -3; CYP2C9 inh: -123; CYP2C19 inh: 98*

Results for CCOc1ccc(S(=O)(=O)N2CCN(S(=O)(=O)c3ccc(OCC)cc3)C(C)C2)cc1 (stereo not given) ?
CYP2C19 activ: 0.8; CYP2C9 act: 0.8; CYP2C9 inh: 22; CYP2C19 inh: 19
